Screens as filed in PubChem BioAssay.
Shown are actives, neighbours in structure and some others; about 5.7% of the full set was active somewhere.
ssDAF12 agonist = activates DAF-12 receptor from parasite S. stercoralis | HEK293 ssDAF-12/GRIP1 lit1-tk-luc reporter, luminescence; % of 3 µM dafachronic acid response | activation, % at 6.8 µM | 1% of 370,000 active | AID 652126;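 active = activation above the mean over all tested compounds plus 3 SD, cut at about 0.9% in these data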
hgDAF-12 ag = agonists of H. glycines DAF-12 nuclear receptor. activation, % at 6.8 µM. HEK293 GAL4-hgDAF12 UAS-luciferase reporter, agonist luminescence; normalized to butyrate control. 1.8% of 370,000 active. AID 687014;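 active = activation above a cutoff set at the mean of all screened compounds plus 3 SD, cut at about 10% in these data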
AHR act = activators of human aryl hydrocarbon receptor; P35869; AHR-responsive luciferase reporter cells, luminescence; activation, % at 5 µM; 2.5% of 320,000 active; in the data active = activation above about 47%
Target sequence (P35869 whole entry, looked up): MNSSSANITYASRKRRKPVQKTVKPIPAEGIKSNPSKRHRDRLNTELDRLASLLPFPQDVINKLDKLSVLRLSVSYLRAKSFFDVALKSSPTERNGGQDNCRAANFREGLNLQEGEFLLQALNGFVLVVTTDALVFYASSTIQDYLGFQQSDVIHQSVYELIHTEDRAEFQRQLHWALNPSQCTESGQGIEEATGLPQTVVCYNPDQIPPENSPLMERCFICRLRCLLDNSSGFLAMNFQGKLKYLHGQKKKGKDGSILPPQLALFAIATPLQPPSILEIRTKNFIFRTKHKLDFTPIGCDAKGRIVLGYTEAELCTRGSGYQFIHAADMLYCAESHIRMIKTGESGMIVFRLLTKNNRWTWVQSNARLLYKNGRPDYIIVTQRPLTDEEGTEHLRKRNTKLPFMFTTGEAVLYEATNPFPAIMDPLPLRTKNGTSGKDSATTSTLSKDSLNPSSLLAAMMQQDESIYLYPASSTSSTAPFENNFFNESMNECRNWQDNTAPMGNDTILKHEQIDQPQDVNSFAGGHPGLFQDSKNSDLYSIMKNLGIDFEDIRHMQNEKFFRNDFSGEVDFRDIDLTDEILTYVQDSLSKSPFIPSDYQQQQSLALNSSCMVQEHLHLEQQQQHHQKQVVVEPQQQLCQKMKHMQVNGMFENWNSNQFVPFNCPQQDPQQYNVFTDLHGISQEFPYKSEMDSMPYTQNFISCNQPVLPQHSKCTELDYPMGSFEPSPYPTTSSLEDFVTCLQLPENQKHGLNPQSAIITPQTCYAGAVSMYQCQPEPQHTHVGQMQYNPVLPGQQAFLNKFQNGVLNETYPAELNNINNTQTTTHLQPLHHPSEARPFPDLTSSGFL
hcDAF12 agonist = activators of H. contortus DAF-12 nuclear receptor; HEK293 hcDAF-12 lit1-tk-luc reporter, luminescence; 0% DMSO, 100% Δ7-dafachronic acid; activation, % at 6.8 µM; 1.4% of 370,000 active;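 active = activation above the mean of all tested compounds plus 3 SD, cut at about 5.5% in these data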
DAX1 inh-1 = inhibitors of human orphan nuclear receptor DAX1 (NR0B1) | HEK293 Gal4-DAX1 luciferase reporter, luminescence | 0.99% of 340,000 active | P51843 | inhibition, % at 6.75 µM;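 active = inhibition above the mean over all tested compounds plus 3 SD, cut at about 4.2% in these data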;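 note: inhibition shows as a rise in luminescence from relieved DAX1 repression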
DAX1 inh-2 = inhibitors of DAX1 repression of SF-1 activated StAR promoter; HEK293T StAR-luciferase reporter, SF-1/DAX-1 repression relief; inhibition, % at 6.8 µM; 1.1% of 370,000 active; AID 652010;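 active = inhibition above the mean over all tested compounds plus 3 SD, cut at about 3.6% in these data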;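 note: higher inhibition means more luminescence from relief of DAX-1 repression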
Large screens that a line does not name were inactive.

O=C(NC1CC(=O)c2sccc21)c1ccc(Cl)cc1Cl (configuration not stated)	DAX1 inh-2 3.7
COc1ccc(OCCN(C)Cc2c(O)ccc3ccccc23)cc1	hcDAF12 agonist 6.0
CC1CCCCN1C(=O)c1c(Cl)cnn1C (configuration not stated)	none (no result: AHR act)
Cc1ccc(NC(=O)NNC(=O)c2cc3ccccc3cc2O)cc1C	none
NS(=O)(=O)c1ccc(CCNC(=O)c2ccc(Cl)c(S(=O)(=O)NCc3ccco3)c2)cc1	ssDAF12 agonist 1.3
CCc1nc(Nc2ccc3c(c2)OCCO3)c2oc3ccccc3c2n1	AHR act 63
Cc1ccc(OCCC(=O)NNC(=O)c2cc(C)oc2C)cc1	DAX1 inh-1 4.4
Nc1cc(=O)[nH]c(SCc2ccc(Cl)cc2)n1	none
O=C(Nc1ccccc1)c1cnc2n(c1=O)CCS2	AHR act 54.2, hcDAF12 agonist 6.1
COc1ccccc1N1CCN(/N=C/c2cccc(O)c2)CC1	hgDAF-12 ag 12
O=C(CO/N=C/c1ccccc1OC(F)F)NCc1cccs1	none
CN(C)c1cc(N/N=C/c2ccccc2C(F)(F)F)nc(N(C)C)n1	AHR act 55
CCOc1ccc(NC(=O)CC2SC(N)=NC2=O)c([N+](=O)[O-])c1 (configuration not stated)	none
COc1ccc(-n2c(CNC(=O)COc3ccccc3)n[nH]c2=S)cc1	none
O=C(NC(Cc1c[nH]c2ccccc12)C(=O)O)/C(=C/c1ccc(F)cc1)NC(=O)c1ccccc1 (configuration not stated)	ssDAF12 agonist 0.9
COc1ccc(C(=O)NCCS(=O)(=O)N2CCCC2)cc1	hcDAF12 agonist 6.1
COC(=O)c1c(NC(C)=O)sc(C(=O)Nc2ccccc2)c1C	none
COc1ccccc1Nc1nc(-c2cccnc2)cs1	ssDAF12 agonist 1.2, hgDAF-12 ag 12
O=C(Nc1ccc2c(c1)OCO2)c1ccc([N+](=O)[O-])cc1[N+](=O)[O-]	AHR act 72
CCOC(=O)N1CCN(c2c(NCCN3CCCCC3CC)c(=O)c2=O)CC1 (configuration not stated)	DAX1 inh-2 4.2
CNC(=O)CSc1nc2sccc2c(=O)n1-c1ccccc1	DAX1 inh-1 4.6
c1ccc(N2CCN(c3nc4ccccc4n4nnnc34)CC2)cc1	AHR act 73
Fc1ccc(-c2nc3ccc(Br)cn3c2Cc2ccsc2)cc1	none (no result: AHR act, DAX1 inh-1)
CCCc1cc(C(=O)Nc2nccs2)cs1	hgDAF-12 ag 12
COc1ccc(NC(=O)C2CCCN2S(=O)(=O)c2cccc3cccnc23)c(OC)c1 (configuration not stated)	none
C(=C\c1nccc2c1[nH]c1ccccc12)/c1ccccc1	AHR act 62.2
CCN(C(=O)c1ccc2c(=O)n3c(nc2c1)CCCCC3)c1cc(OC)ccc1OC	none
COc1ccc(C2CC(c3ccc4ccccc4c3OC(C)=O)=NN2C(C)=O)cc1 (configuration not stated)	DAX1 inh-1 5.4
COc1ccc(S(=O)(=O)Cc2ccc(C(=O)NCc3ccccc3OC)o2)cc1	none
COc1ccc(-c2cc(C(=O)NCc3cccnc3)no2)cc1	none
Cc1ccc(C(=O)Nc2nccc(C)n2)cc1	DAX1 inh-1 4.8
Cn1cnnc1SCC(=O)Nc1ccc(S(N)(=O)=O)cc1	none
O=C(N/N=C/c1ccccc1[N+](=O)[O-])c1cnccn1	DAX1 inh-1 4.3
Cc1ccc(-c2nc3ccc(C(=O)O)cc3nc2-c2ccc(C)cc2)cc1	none
Cc1ccc(O)c(-c2cc(-c3cccc(F)c3)n[nH]2)c1	AHR act 56
CCOc1ccc(NC(=O)CN2C(=O)c3cccc4cccc2c34)cc1	hgDAF-12 ag 12 (no result: AHR act, DAX1 inh-1)
CCCc1cc(=O)[nH]c(Nc2ccc(O)cc2)n1	none
Cc1ccc(N2C(=O)N(CC(=O)Nc3ccc(C)cc3[N+](=O)[O-])C(=O)C2C)cc1 (configuration not stated)	DAX1 inh-2 3.6
CCOc1cc(S(=O)(=O)NC2CC(C)(C)NC(C)(C)C2)ccc1Cl	none
